CYP2C19 activ: human CYP2C19 activators, primary screen, biochemical, luminescence. Cytochrome P450 2C19 (Homo sapiens), P33261. recombinant CYP2C19, luciferin-H EGE luminescence; hits give high values; 0 = fully inhibited enzyme, 1 = untreated enzyme. activation factor at 5 µM. 96,000 tested, under 10 active. AID 1025, 2008;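 active = activation factor of at least 2 at 5 µM in the primary screen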;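 note: 0 = wells with 2.5 mM tranylcypromine and 1 = vehicle-only wells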
Target sequence (P33261 whole entry, looked up): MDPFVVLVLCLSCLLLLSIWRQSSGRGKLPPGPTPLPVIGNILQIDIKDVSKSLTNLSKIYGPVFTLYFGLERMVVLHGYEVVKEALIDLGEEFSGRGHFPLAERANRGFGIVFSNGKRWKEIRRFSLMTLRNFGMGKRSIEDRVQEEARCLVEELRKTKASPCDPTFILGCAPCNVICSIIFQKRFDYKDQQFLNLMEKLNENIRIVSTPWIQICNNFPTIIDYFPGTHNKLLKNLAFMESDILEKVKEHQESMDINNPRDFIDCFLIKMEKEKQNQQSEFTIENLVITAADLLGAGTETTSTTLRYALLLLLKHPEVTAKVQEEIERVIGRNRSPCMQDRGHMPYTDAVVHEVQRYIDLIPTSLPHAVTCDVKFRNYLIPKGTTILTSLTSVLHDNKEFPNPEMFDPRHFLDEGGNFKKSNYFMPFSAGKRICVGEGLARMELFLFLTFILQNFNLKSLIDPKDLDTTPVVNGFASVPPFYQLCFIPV
CYP2C19 inh: blockers of cytochrome P450 2C19 activity – biochemical, luminescence, ADME assay, primary screen; P33261; CYP2C19 Supersomes, luciferin-H EGE luminescence, 30 min; inhibition, % at 5 µM; 96,000 compounds, 21% hits; AID 778, 2007;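 active = CYP2C19 inhibition above a set limit at 5 µM in the primary screen, cut at about 50% in these data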;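 note: plate controls were negative control wells for no effect and 2.5 mM tranylcypromine positive control for full effect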
MRP resist rev: reversal of MRP1-mediated doxorubicin resistance, primary screen, H69AR cells, doxorubicin co-treatment. differential viability (reversal), % at 10 µM. H69AR cells + 2 uM doxorubicin, CellTiter-Glo, 72 h. 85,000 compounds, 0.04% hits;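 active = viability drop by adding the cancer drug above about 55%, with treated viability meeting a 40% cutoff, limit read from the data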;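 note: viability without doxorubicin minus viability with 2 µM doxorubicin for each compound; larger differential means the compound sensitizes cells more to doxorubicin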
MRP-1 activ: H69AR viability gain despite doxorubicin, primary screen, MRP-1 activator project, H69AR cells, CellTiter-Glo; 140,000 compounds, 0.61% hits; AID 799, 2007; viability rescue; viability increase, % at 10 µM;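 active = viability gain under doxorubicin at or above a set limit, the compound median plus 3 SD, cut at about 4.7% in these data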;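 note: MRP-1 overexpressing cells given doxorubicin 25 µM after compound pretreatment; 18-22 h compound pretreatment then 72 h with doxorubicin before readout; 0% = doxorubicin-only wells and 100% = vehicle-treated cells without doxorubicin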
CYP2C9 act: human CYP2C9 activators, primary screen, biochemical, luminescence. activation factor at 5 µM. 96,000 compounds, 1.4% hits. AID 1024, 2008. Cytochrome P450 2C9 (Homo sapiens), P11712. recombinant CYP2C9, luciferin-H conversion; hits give high values; factor 1 = untreated enzyme, 0 = blocked;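 active = activation factor of 2 or more for CYP2C9 at a 5 µM dose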;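 note: 0 = sulfaphenazole-blocked wells and 1 = vehicle-only wells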
CYP2C9 inhib: blockers of cytochrome P450 2C9 activity – biochemical, luminescence, ADME assay, primary screen; AID 777, 2007; P11712; CYP2C9 Supersomes, luciferin-H conversion; 96,000 compounds, 20% hits; inhibition, % at 5 µM;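 active = blocking of liver enzyme CYP2C9 beyond about 50% at 5 µM, limit read from the data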
Numbers without * were called inactive; . = no result given. This is a sample that favours compounds with a hit; in the whole collection about 21% have one here.

SMILES	CYP2C19 activ	CYP2C19 inh	MRP resist rev	MRP-1 activ	CYP2C9 act	CYP2C9 inhib
CCCn1c(CN(Cc2ccccc2)Cc2ccccc2)nc2c1c(=O)n(C)c(=O)n2C	0.9	8	4	3	0.1	87*
COC(=O)[C@H]1C[C@@H]1[C@H](NC(=O)c1ccccc1)c1ccccc1	.	.	.	-3	.	.
CCOC(=O)c1c(-c2ccccc2)csc1NC(=O)/C(C#N)=C/c1ccc(O)c(OC)c1	.	.	.	-2	.	.
N#CC1=C(SCC(=O)NC2CC2)NC(=O)C(C#N)C12CCCCC2 (stereo not given)	0.8	20	8	0	0.3	68*
Cc1cccc(N2C(=O)CSC2c2cccnc2)c1 (stereo not given)	0.7	26	11	0	1	4
CCCc1ccc(S(=O)(=O)NCCc2ccncc2)cc1	0	99*	1	1	0	98*
COc1ccc(-n2nc(C(=O)NCC(=O)Nc3ccccn3)c3ccccc3c2=O)cc1	0.9	10	.	-3	0.8	21
Cc1ccc(Cn2nnc3c(=O)[nH]c(C4CCCN(C(=O)Nc5ccc(F)cc5F)C4)nc32)cc1 (stereo not given)	0.6	40	12	-4	0.5	54*
Cc1cc(S(=O)(=O)N2CCN(Cc3ccccc3)CC2)c(C)s1	0	99*	10	-1	0.4	62*
COc1ccc(S(=O)(=O)n2ccc(-c3cnc(-c4ccccc4)s3)n2)cc1	0.8	21	.	1	0.3	69*
O=c1c([N+](=O)[O-])c(N2CCCCC2)c2ccccc2n1-c1ccccc1	1.1	-9	8	-1	1.1	-12
CCOC(=O)C1=C(C)Nc2nc3ccccc3n2C1c1ccncc1 (stereo not given)	0.5	54*	-2	-2	0.5	54*
N#CCCN1CCN(S(=O)(=O)c2ccc3c(c2)OCCCO3)CC1	0.2	82*	9	-3	0.9	8
NC(=O)CC[C@@H]1NC(=O)[C@@H]2CCCN2C(=O)c2cc([N+](=O)[O-])cc(I)c2NCCCC[C@@H](C(=O)NC(CC(=O)O)C(N)=O)NC1=O (stereo not given in full)	.	.	.	-1	.	.
CCCOC1(NC(=O)c2ccccc2)C(C)=CC(=O)C=C1C	0.7	26	2	-4	1.1	-9
O=C(CSc1n[nH]c(=O)n1C1CC1)Nc1cc(Cl)ccc1Oc1ccccc1	0.4	59*	0	-1	0.2	83*
Cc1cc2c(c(=O)o1)C(CC(C)C)C(C#N)=C(N)O2 (stereo not given)	0.8	24	-5	0	0.4	63*
Nc1nc2c(ncn2COC(CO)CO)c(=O)[nH]1	.	.	3	-2	.	.
Nc1nnc(CC(c2ccccc2)c2ccccc2)s1	0.1	85*	12	-3	0.8	20
CCc1ccc(C2CC(=O)N3CN(c4ccccc4)CSC3=C2C#N)cc1 (stereo not given)	0.8	22	15	-4	0.5	53*
Cc1cc(C(F)F)n2ncc(C(=O)NCCc3ccccc3Cl)c2n1	0.3	74*	11	0	0.9	10
OC(COc1ccc2ccccc2c1)CN1CCN(c2ccc(F)cc2)CC1 (stereo not given)	0.5	51*	-11	-4	1	-2
Cc1ccc2nc(SC(C)C(=O)NCc3ccc4c(c3)OCO4)[nH]c2c1 (stereo not given)	.	.	.	0	.	.
O=C(Cn1nnc(-c2ccc(Cl)cc2)n1)NCC1CCCCC1	0.5	45	7	0	0.7	33
COCCn1nnnc1CN(CCc1ccccc1)Cc1cc2ccc(C)cc2[nH]c1=O	0.5	46	-8	-3	0.7	31
SMILES	CYP2C19 activ	CYP2C19 inh	MRP resist rev	MRP-1 activ	CYP2C9 act	CYP2C9 inhib
CCOC(=O)c1cc(NC(=O)N(CC)CC)c(C)nc1C	1	-1	8	-2	0.9	11
Cc1ccc(C(C(=O)NC2CCCCC2)N(C(=O)c2csnn2)C2CCCC2)o1 (stereo not given)	0.6	37	11	-3	0.7	32
CCOC(=O)c1cnn(-c2cc(C)c3cc(C)cc(C)c3n2)c1N	.	.	10	.	.	.
CCN(CC)C(=O)c1oc2ccc(S(=O)(=O)N3CCCCCC3)cc2c1C	0.5	51*	-23	0	0.7	28
COc1ccc(N2C(=O)C3[C@@H](C2=O)C2(Cl)C(Cl)=C(Cl)C3(Cl)C2(OC)OC)cc1 (stereo not given in full)	.	.	.	3	.	.
C=CCn1c(SCCC#N)nnc1-c1ccncc1	0.4	55*	-21	-2	0.9	9
COCCN(C(=S)Nc1ccccc1OC)C(C)c1cccs1 (stereo not given)	.	.	.	-3	.	.
CN1CCc2c(c3ccccc3n2C)C1	1	0	11	-2	1	-5
Cc1ccccc1-n1nc2c(c1NC(=O)c1ccc(Br)o1)CSC2	0.8	15	2	1	0.4	57*
O=C(CSc1ncnc2ccccc12)Nc1ccc(N2CCOCC2)cc1	1.2	-16	-17	-3	1	0
O=C(CN1CCN(C(=O)c2ccccc2F)CC1)Nc1ccc(Br)cc1	0.7	27	-11	0	2.7*	-170
N#CCCN(C(=O)COC(=O)c1ccc(CNS(=O)(=O)c2ccc(F)c(Cl)c2)cc1)c1ccc(F)cc1	.	.	.	-3	.	.
Cc1cccc(C)c1N1CCN(c2nc(N(C)C)oc(=O)c2C#N)CC1	0.1	95*	.	-1	0.3	74*
COc1ccccc1OCc1ccc(C(=O)N2N=C(C(F)F)CC2(O)C(F)F)o1 (stereo not given)	0.7	34	.	1	0.3	73*
COc1cc(NS(=O)(=O)c2ccc(C)cc2C)cc(OC)c1OC	0.5	48	-41	-5	0.3	67*
O=c1[nH]cnc2cc(Cl)ccc12	1.1	-6	0	-1	0.9	5
Brc1cccc(-c2nnc3n2CCCCC3)c1	0.5	53*	0	-1	0.9	9
C/C(=N\NC(=O)c1ccccc1O)C1C(=O)c2ccccc2C1=O	0.6	35	.	-5	0.1	90*
FC(F)(F)c1cnc(Sc2nnc(-c3cccs3)n2CC2CCCO2)c(Cl)c1 (stereo not given)	0.1	89*	.	-1	1.1	-7
COc1cccc(C(=O)Nc2nnc(-c3cccs3)s2)c1	0.7	30	.	-1	0.3	70*
COCC(=O)NCc1nc2ccccc2[nH]1	1.1	-6	-6	-1	1.1	-12

Compound activity as filed in PubChem.
